Screening results (PubChem BioAssay)
The list is not random: actives were taken first. Their share in the collection is about 2%.
EP2 mod: EP2 receptor (human) modulation; P43116; AID 940; EP2-expressing cells, cAMP HTRF FRET, PGE2 co-stimulation; induction, % at 25 µM; hit rate 0.83% among 260,000;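 active = compounds whose cAMP rise, as percent of the full-agonist control response, exceeds 60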;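 also: rat C6 glioma line stably carrying human EP2 under a CMV promoter; the protocol text gives 20 µM as final concentration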
Target sequence (P43116 whole entry, looked up): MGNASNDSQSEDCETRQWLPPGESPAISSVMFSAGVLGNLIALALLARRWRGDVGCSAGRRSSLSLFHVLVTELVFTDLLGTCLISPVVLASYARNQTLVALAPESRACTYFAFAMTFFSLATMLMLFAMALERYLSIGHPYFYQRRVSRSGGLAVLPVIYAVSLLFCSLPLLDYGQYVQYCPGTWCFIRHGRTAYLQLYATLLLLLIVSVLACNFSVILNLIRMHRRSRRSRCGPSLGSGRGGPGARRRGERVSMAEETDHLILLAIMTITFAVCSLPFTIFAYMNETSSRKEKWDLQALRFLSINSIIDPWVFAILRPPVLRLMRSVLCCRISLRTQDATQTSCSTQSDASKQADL
PGE2 EP2 inh: inhibitors of human EP2 prostaglandin E2 receptor | P43116 | AID 1422 | inhibition, % at 25 µM | hit rate 0.52% among 260,000 | C6 glioma cells expressing human EP2, cAMP TR-FRET; cells stimulated with saturating PGE2;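 active = percent inhibition above 40 after rounding to a whole number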;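 also: rat C6 glioma host cells with rolipram phosphodiesterase inhibitor present; the protocol text gives 20 µM as final concentration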
CHT block: inhibitors of human choline transporter CHT; CHT-expressing cells, membrane potential dye, choline response; stronger effect = lower value; B-score at 10 µM; hit rate 0.86% among 310,000;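 active = B-score over 3 SD under the library average, and starting fluorescence ratio not unusually high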;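 also: choline stimulus applied at its EC90 after an EC20 pre-addition; B-score computed on integrated fluorescence ratio after choline addition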
CHT PAM: human CHT allosteric activation; CHT-expressing cells, membrane potential dye, choline EC20; stronger effect = higher value; LV-AA mutant CHT in HEK293 cells; hit rate 0.49% among 310,000; B-score at 10 µM;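 active = initial fluorescence not abnormally high and integrated response B-score, plate-corrected, over 3 SD above library mean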
EP2 cAMP induct: EP2 receptor cAMP induction, counter-screens negative; shares compounds with EP2 mod; calls only at 20 µM (by protocol); C6 glioma EP2 cells, cAMP HTRF induction; plus low (about EC15) PGE2 agonist; hit rate 47% among 1,300;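 active = cAMP induction above 50% in the main assay while under 30% in all four parallel counter assays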;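 also: rat C6 glioma cells stably expressing human EP2 receptor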
CHT block conf: confirmation of human choline transporter CHT inhibitors. CHT activity remaining % of control (stronger effect = lower value), % at 10 µM. hit rate 70% among 2,400. shares compounds with CHT block. CHT-expressing cells, choline membrane potential dye; LV-to-AA substituted CHT, HEK293 cells;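 active = choline transporter activity left, mean of duplicates at 10 µM, below buffer-only control mean minus 3 SD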;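 also: depolarization triggered by choline at its EC90 following an EC20 pre-addition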
HEK293 CHT ctr: CHT inhibitor counter-screen hit in parental HEK293 cells; hit rate 4% among 2,400; shares compounds with CHT block; membrane potential ratio readout (active if shifted either direction beyond buffer ±3SD; no single direction) at 10 µM; membrane potential dye, choline response; active = decrease or increase beyond buffer ±3SD;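 also: parental cells lack the transporter so any hit is non-specific; ratio is peak minus trough fluorescence over baseline after EC90 choline challenge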
CHT activ conf: human CHT activation, confirmatory screen; shares compounds with CHT PAM; CHT-expressing cells, membrane potential dye fluorescence (FDSS); % of choline EC20–EC90 response window; HEK293 expressing CHT LV-AA mutant; choline added at its EC20; activation, % at 10 µM; hit rate 91% among 2,500;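 active = primary screen active, with duplicate mean activation above negative control mean plus 3 SD, cut at about 11% in these data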
HEK293 MP dye: activity in parental HEK293 cells lacking CHT; shares compounds with CHT PAM; membrane potential dye fluorescence (FDSS); measured after EC20 choline addition; ratio readout change at 10 µM, hits read low; hit rate 62% among 2,500; AID 623908;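 active = duplicate-averaged ratio beyond 3 SD from buffer wells, up or down, though filed actives are nearly all decreases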
A number is an active result; - = inactive; . = not tested or not shown; + = active, no number.

SMILES	EP2 mod	PGE2 EP2 inh	CHT block	CHT PAM	CHT block conf	HEK293 CHT ctr	others
CCc1nnc(NC(=O)c2cc(S(=O)(=O)N(CC)CC)ccc2Cl)s1	-	-	-5.85	-	52.1%	-
Cn1c(SCC(N)=O)nnc1-c1ccncc1	-	-	.	.	.	.
Cc1cccc(OCCCn2c(CCNC(=O)C(C)C)nc3ccccc32)c1	-	-	-5.1	-	-	-
CC1(C)CC(=O)CC2(C1)NCC(c1ccccc1)c1c2[nH]c2ccccc12 (stereo unspecified)	-	-	-	-	.	.
COC(=O)C1=NN(c2ccccc2)C2(S1)S/C(=C\c1ccccc1)C(=O)N2c1ccccc1 (stereo unspecified)	-	-	-	-	.	.
Cn1c(N2CCOCC2)c(/C=N/OC(=O)c2ccc(F)cc2)c2ccccc21	-	-	-7.4	-	44%	-
CCCCn1c(-c2csc(CCC)c2)n[nH]c1=S	-	-	-5.57	-	-	-	EP2 cAMP induct=-
O=S(=O)(O)c1cccc2c(N=Nc3ccc(O)c4ncccc34)cccc12	.	.	-	-	.	.
COc1ccc(C(=O)CSc2nnc(-c3ccco3)n2C)cc1	-	-	-5.4	-	-	-
CCOC(=O)c1c(C)nc2ccccc2c1-c1ccccc1	84.8	-	-	-	.	.	EP2 cAMP induct=+;CHT activ conf=15.9;HEK293 MP dye=-
COc1ccc(C(=O)N2c3ccccc3C=CC2C#N)cc1 (stereo unspecified)	-	-	-	-	.	.
c1ccc(Nc2nc(NCC3CCCO3)c3ccccc3n2)cc1 (stereo unspecified)	-	-	-	-	.	.
O=S(=O)(NCCNc1ncc(C(F)(F)F)cc1Cl)C(F)(F)F	-	-	-9.61	-	42.0%	-
Cc1cc2c(cc3c(=O)n(CC(=O)O)nc(C)n32)o1	-	-	.	.	.	.
COc1ccc2nc3sc(C#N)c(N)c3cc2c1	-	-	.	.	.	.
O=C(CC(CC(=O)c1ccc(Cl)cc1)c1ccccc1C(=O)O)c1ccc(Cl)cc1	.	.	-5.8	-	40%	-
CC(=O)Oc1ccc(C(=O)Nc2ccc(S(=O)(=O)NCC3CCCO3)cc2)cc1 (stereo unspecified)	-	-	-5.11	-	70.1%	-
COc1ccc(Cl)cc1NC(=O)C1CCCN(c2ncnc3c2nc2n3CCCCC2)C1 (stereo unspecified)	.	.	-5.19	-	57.5%	-
CN(C)CCn1c(=S)[nH]c2ccccc2c1=O	-	-	-7.9	-	28%	-
CCc1nnc(NS(=O)(=O)c2ccc(NC(=O)COc3ccc4ccccc4c3)cc2)s1	-	-	-5.83	-	-	-
COC(=O)c1c(NC(=S)NC(=O)c2cccs2)sc2c1CCCC2	-	-	.	.	.	.
CCOC(=O)C1CCN(C(=O)CN(c2ccc(OC)cc2)S(C)(=O)=O)CC1	-	-	.	.	.	.
CCCCCc1ccc(OCCC[n+]2ccccc2)c(CCCCC)c1	-	-	-15	-	-5.5%	-
Nc1nonc1C(=O)NCCN=Cc1ccccc1O	-	-	-	-	.	.
CSc1ccccc1C(=O)NCCS(=O)(=O)N1CCN(c2ccc(F)cc2)CC1	.	.	-5.3	-	38%	-
SMILES	EP2 mod	PGE2 EP2 inh	CHT block	CHT PAM	CHT block conf	HEK293 CHT ctr	others
CCOC(=O)c1c(NC(=O)Cc2cccs2)sc2c1CCCC2	-	-	-	-	.	.
COc1ccc(C2(C(=O)N3CCC4(CC3)NC(=O)c3ccccc3N4)CC2)cc1	-	-	.	.	.	.
CCCOc1ccc(C(=O)NNC(=S)NC(=O)c2ccco2)cc1	-	-	-7.95	-	54.3%	-
CCOC(=O)c1c(NC(=O)c2cccs2)sc(C)c1CC	-	-	-	-	.	.	EP2 cAMP induct=-
O=C(Nc1ccc(S(=O)(=O)Nc2ccccn2)cc1)c1ccc(Cl)cc1Cl	-	-	-12.2	-	-0.5%	-
O=C(CSc1nc(C2CCCCC2)nc2ccccc12)N1CCCC1	-	-	-	-	.	.
O=C(O)c1ccccc1-c1ccccc1C(=O)Nc1ccc2c(c1)Cc1ccccc1-2	-	-	.	.	.	.
Cn1c(/C=C/N(Cc2ccccc2)c2ccccc2)c([N+](=O)[O-])c(=O)n(C)c1=O	67.8	-	-8.36	-	49.5%	-	EP2 cAMP induct=+
COCCNc1c(-c2ccco2)nc2cnccn12	-	.	.	.	.	.
CC(C)(C)N(NC(=O)Nc1ccccc1)C(=O)c1ccccc1	-	-	-6.07	-	-	-
Cc1c(NC(=S)NC(=O)c2ccc(-c3ccc(Cl)cc3)o2)cccc1C(=O)O	98.9	-	-8.85	-	55.1%	-	EP2 cAMP induct=+
CCc1ccccc1NC(=S)N(Cc1cccnc1)Cc1cc2cccc(C)c2[nH]c1=O	-	-	.	.	.	.
COc1ccc(C(=O)CSc2nnc3c(C)cc4cc(C)c(C)cc4n23)cc1	-	-	.	.	.	.
Cc1cc(C)n2nc(CC(=O)N3CCCCC3c3nc4ccccc4[nH]3)nc2n1 (stereo unspecified)	-	.	.	.	.	.
COc1ccc(-c2csc3nc(C)nc(N4CCC(C)CC4)c23)cc1OC	69.7	-	-	-	.	.	EP2 cAMP induct=-;CHT activ conf=46.7;HEK293 MP dye=-
O=C(NC1CCCCC1)C(c1ccc2ncccc2c1)N(Cc1ccc(F)cc1)C(=O)c1ccc2c(c1)OCCO2 (stereo unspecified)	-	.	-7.5	-	65%	-
Cc1cccc(C2(c3cccc(C)c3)OC(=O)c3ccccc32)c1	-	-	-	-	.	.
COc1ccc(OC)c(-c2nc3ccccn3c2NC2CCCC2)c1	-	-	.	.	.	.
COc1ccc(-c2nnc(SCC(=O)Nc3ccc(C)c(C)c3)n2CC2CCCO2)cc1OC (stereo unspecified)	-	-	.	.	.	.
Cc1cc(O)ccc1C1(c2ccc(O)cc2C)OC(=O)c2ccccc21	67.0	-	-12.1	-	62.9%	-	EP2 cAMP induct=-
Cc1ccccc1NC(=O)c1ccc(C)c(S(=O)(=O)NCc2cccnc2)c1	.	.	-7.2	-	27.0%	-
COc1ccccc1NC(=O)C1=C(C)Nc2ncnn2C1c1ccc(Cl)c(Cl)c1 (stereo unspecified)	-	-	.	.	.	.
CC(NC(=O)/C(C#N)=C/c1ccc([N+](=O)[O-])o1)c1ccccc1 (stereo unspecified)	.	.	-5.3	-	61.8%	-
CC(Oc1ccc(Cl)cc1)C(=O)NNC(=S)NC(=O)c1ccco1 (stereo unspecified)	-	-	-6.46	-	58.5%	-
CCOCCCNC(=O)/C(C#N)=C/c1cc(Br)c(O)c(Br)c1	-	-	.	.	.	.
